ELG1 genotox: induces genotoxicity in HEK293T cells with luciferase-tagged ELG1; HEK293T ELG1-luciferase reporter, luminescence, 16 h; Potency, µM (top dose mostly 46 µM), without a hit: top-dose activity change, positive = activation, usual class: activators; AID 504466; 330,000 tested, 1.3% active; note: % of control where 0% means no effect; nearly all actives have a fitted effect of over 60% in size
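Quantitative HTS format in 1536-well plates. HEK293T ELG1-luciferase reporter cells receive test compound and are incubated 16 hr at 37 °C, 5% CO2; ONE-Glo added, 30 min room temperature, then luminescence read.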
Rab9 promoter act: activators of Rab9 promoter. Huh7 Rab9 promoter-luciferase reporter, luminescence, 24 h. Potency, µM (series often up to 9.22 µM), for the others: at the top dose activation, negative = inhibition, most hits filed as activators. 320,000 tested, 2.8% active; note: % of control where 0% means no effect; nearly all actives have a fitted effect of over 60% in size
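Huh7 cells stably carrying a Rab9 promoter-luciferase reporter, 1500 cells per well in OP-MEM I with 10% FBS, treated with compound 24 hours at 37C. Luciferase activity read by luminescence after 10 minutes with Amplite reagent.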
NPC1 prom act: activates the NPC1 promoter; Potency, µM (series often up to 9.22 µM), without a hit: at the top dose activation, most hits filed as activators; Huh7 NPC1 promoter luciferase reporter, 24 h; 320,000 tested, 2.4% active; AID 485313; note: % of control where 0% means no effect; nearly all actives have a fitted effect of over 60% in size
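Compounds in DMSO were transferred onto Huh7 NPC1-luciferase reporter cells pre-incubated 2 h; after 24 h at 37 °C, Amplite reagent was dispensed and luminescence recorded 10 min later.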
KinaseGlo FLuc: counter-screen: inhibitors of Kinase-Glo firefly luciferase. 200,000 tested, 0.28% active. Q27757. Kinase-Glo luciferase, ATP luminescence, 8 min. Potency, µM (top dose mostly 38.3 µM), for the others: at the highest dose activity change, negative = inhibition, actives largely listed as inhibitors; note: % is set by controls: 0 for no effect and ±100 for the full control effect; nearly all actives have a fitted effect of over 60% in size
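Light output from Kinase-Glo luciferase with luciferin and 10 uM ATP in 50 mM imidazole pH 7.2, KCl, MgCl2, Tween 20, BSA; compound pin-delivered, 8-min ambient incubation, then luminescence read.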
SMN2 splice enh: increases expression of the SMN2 splice variant; HEK293 SMN2-luciferase splicing reporter, luminescence, 30-36 h; Potency, µM (top dose mostly 46.1 µM), inactives show at the highest dose activity change, positive = activation, most hits filed as activators; 210,000 tested, 2.8% active; note: % of control where 0% means no effect; nearly all actives have a fitted effect of over 55% in size
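HEK293 cells carry an SMN2 minigene-luciferase reporter in which exon 7 inclusion puts luciferase in frame. Cells were seeded at 2000 cells/well, attached for 10-12 hours, then exposed to compounds for 30-36 hours at 37C before ONE-Glo luminescence.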
FLuc modulator: counter-screen for miR-21 project: firefly luciferase inhibitors or activators | 360,000 tested, 6.9% active | purified FLuc, Km substrates, luminescence inhibition | P08659 | Potency, µM (doses to about 57.5 µM), inactives show at the top dose activity change, negative = inhibition, hits mostly inhibitors;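 note: plate controls were vehicle for no effect and reference inhibitor for full effect; nearly all actives have a fitted effect of over 55% in size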
Target sequence (P08659 whole entry, looked up): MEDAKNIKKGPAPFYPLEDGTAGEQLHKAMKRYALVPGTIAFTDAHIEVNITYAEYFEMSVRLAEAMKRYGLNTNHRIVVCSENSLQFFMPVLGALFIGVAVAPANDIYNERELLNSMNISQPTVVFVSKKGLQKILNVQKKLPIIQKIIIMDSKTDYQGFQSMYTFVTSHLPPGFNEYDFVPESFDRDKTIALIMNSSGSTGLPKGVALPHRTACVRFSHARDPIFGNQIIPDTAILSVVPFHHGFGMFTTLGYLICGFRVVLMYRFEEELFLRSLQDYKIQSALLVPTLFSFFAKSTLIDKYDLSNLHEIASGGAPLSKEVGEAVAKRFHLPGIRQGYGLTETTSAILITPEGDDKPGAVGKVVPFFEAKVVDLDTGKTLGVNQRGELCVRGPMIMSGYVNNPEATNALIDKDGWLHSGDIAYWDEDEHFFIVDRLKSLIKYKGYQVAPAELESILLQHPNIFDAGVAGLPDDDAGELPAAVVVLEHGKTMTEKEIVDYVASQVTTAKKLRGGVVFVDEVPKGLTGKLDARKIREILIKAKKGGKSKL
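Purified P. pyralis luciferase (10nM final) with 10uM D-luciferin and 10uM ATP (Km levels) in 50mM Tris acetate pH 7.5, 10mM Mg acetate, 0.01% Tween-20, 0.05% BSA; qHTS 6-point titration, ~60 µM downward; luminescence read.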
Numbers without * were called inactive; ? = inconclusive; · = no result given; [ ] = dose if it differs, or a comment. Sampled rows, rich in hits. Any-hit rate of the full collection: about 7.5%. Calls come from the whole dose curve; as a rule, active = well fitted curve in the direction sought with a large enough effect; inconclusive = small, poorly fitted or top-dose-only effect, or another doubt; inactive = no such curve, though single readings can be large; an effect the other way counts as inactive or inconclusive. Potency is the fitted concentration of half-maximal effect.

SMILES	ELG1 genotox	Rab9 promoter act	NPC1 prom act	KinaseGlo FLuc	SMN2 splice enh	FLuc modulator
COc1ccc(NC(=O)CN2C(=O)C3(SCC(=O)N3c3cccc(OC)c3)c3ccccc32)cc1 (stereo unspecified)	·	·	·	·	·	-9%
COc1cccc(C(=O)Oc2ccc3ccc(O)cc3c2)c1	1%	4%	0%	·	·	6µM*
CC(=O)CSc1ncnc2sc3c(c12)CCC(C)C3 (stereo unspecified)	8%	1%	10%	0%	12%	15µM*
COc1ccc(Cc2nc(C)cc(Cl)n2)cc1[N+](=O)[O-]	-5%	6%	-5%	·	·	4%
Cc1cc(CN(C)C(=O)c2cc(COc3ccc(F)cc3Cl)on2)n[nH]1	?	?	24%	-2%	·	17µM*
Cc1[nH]n(C(N)=S)c(=O)c1N=Nc1ccc(Br)cc1	?	2.8µM*	3.5µM*	·	·	2.4µM*
CCOC(=O)C1CCCN(C(=O)c2ccc3c(c2)N(Cc2ccc(Cl)cc2)C(=O)c2ccccc2S3=O)C1 (stereo unspecified)	·	·	·	·	-11%	-1%
CCOc1ccccc1/C=N/NC(=O)c1cccc(S(=O)(=O)N2CCOCC2)c1	4%	-2%	-5%	-1%	10%	-7%
Cc1cc(C(=O)Nc2ccccn2)no1	?	?	?	-9%	11µM*	?
Cc1ccc(/C=N/NC(=O)c2nn(C)cc2Cl)cc1	?	3.5µM*	3.5µM*	?	11µM*	1.5µM*
O=C(NCCc1cccc(Cl)c1)c1ccc(OC2CCN(Cc3ccccn3)CC2)cc1	?	5%	?	·	·	19µM*
COc1ccc(-c2cn3cc(Br)cnc3n2)cc1	21µM*	?	9%	-8%	10µM*	?
Cc1ccc(NC(=O)C2CCCN2S(=O)(=O)c2cccc3cccnc23)cc1C (stereo unspecified)	·	·	·	·	-7%	-10%
C/C(=N\NC(=O)Cc1ccccc1)c1cccs1	0%	-2%	1%	-7%	3%	0%
CC(=O)Nc1nccc(-c2cc(-c3ccccc3)no2)n1	?	2.2µM*	3.5µM*	·	·	?
CC(=O)c1cccc(NC(=S)NC(=O)c2ccccc2)c1	?	2.2µM*	?	3%	?	7.6µM*
Cc1cccc(Nc2nc(-c3ccc(F)cc3)cs2)n1	?	3.5µM*	3.5µM*	·	·	5.4µM*
COc1cc(CN2CCC(CCC(=O)NC3CC3)CC2)cc(Cl)c1OC	-1%	0%	-2%	·	·	-1%
COc1ccc(/C=C(\C#N)C(=O)C(C)(C)n2cncn2)cc1	3%	-2%	0%	0%	-25%	?
Cc1ccc(C(=O)Cn2c3c(sc2=N)CCCC3)cc1	·	·	·	?	0.5µM*	·
COc1ccc(CNC(=O)c2ccc(SC)cc2OC)cc1	2%	2%	0%	3%	8%	-3%
O=c1c2c3c(sc2nc2n1CCCCC2)C(O)CCC3 (stereo unspecified)	?	2.8µM*	?	-5%	·	?
COc1ccccc1/C=C/C=N/NC(=O)c1cc(-c2ccco2)[nH]n1	-5%	0%	-3%	·	·	17µM*
Cn1c(C(=O)NCc2ccccn2)cc2c(=O)n3ccccc3nc21	?	2µM*	?	2%	14µM*	15µM*
CN(C)c1cccc(C(=O)Nc2ccc(-c3nc4ccccc4s3)cc2)c1	·	·	·	·	·	5.4µM*
SMILES	ELG1 genotox	Rab9 promoter act	NPC1 prom act	KinaseGlo FLuc	SMN2 splice enh	FLuc modulator
CC(C)COc1ccc(C(=O)Nc2cccc(-c3nc4ccccc4[nH]3)c2)cc1	·	·	·	·	-15%	?
Nc1c(C(=O)Nc2ccccc2)sc2nc(-c3ccco3)ccc12	6%	?	?	-3%	2%	12µM*
Cc1cccc(Cn2cc3c(=O)n(CC(=O)Nc4ccc(C)c(F)c4)nc-3c3cc(F)ccc32)c1	·	·	·	·	·	-14%
Cc1c(C(=O)Nc2ccc(F)cc2)oc2ccc(S(=O)(=O)N3CCCCCC3)cc12	·	·	·	·	·	-8%
COc1ccc(C(=O)c2c3ccccc3[n+]([O-])n2Cc2ccc(C(N)=O)cc2)cc1	6%	-1%	-3%	·	·	?
Cc1ccc2nc(-c3ccco3)c(Nc3ccc4c(c3)OCCO4)n2c1	·	·	·	·	8%	11µM*
C/C(=N/NC(=O)c1ccncc1)c1ccc(NC(=O)c2ccccc2)cc1	2%	0%	-4%	·	·	21µM*
O=C(NNC(=O)c1cc(-c2ccccc2)nc2ccccc12)Nc1cccc(Cl)c1	-21%	0%	-2%	-4%	-16%	?
CCOC(=O)C(=CNc1ccc(C)cc1C)C(=O)OCC	-2%	-7%	-1%	3%	2%	15µM*
O=C(CCCOc1ccccc1)Nc1nc2ccccc2[nH]1	?	?	?	-1%	·	11µM*
COC(C(=O)Nc1ccnn1C1CCN(Cc2ccc(Cl)s2)CC1)c1ccccc1 (stereo unspecified)	-5%	-5%	-1%	·	·	4%
COc1ccc(OCc2cc(C(=O)N[C@H]3CCCCNC3=O)no2)c(Cl)c1	?	?	?	·	·	11µM*
COc1cccc(NC(=O)c2c(N3CCCC3=O)c3cc(C)ccc3n2C)c1	·	·	·	·	·	0%
COc1ccc(/C=C2\SC(=O)N(CCC(=O)N3CCCCC3CCO)C2=O)cc1 (stereo unspecified)	-2%	-1%	-4%	·	·	9.5µM*
O=[N+]([O-])c1cccc(N/N=C/c2ccc(N3CCOCC3)cc2)c1	?	3.2µM*	2.8µM*	·	·	11µM*
O=C1C(C2=NC(C(=O)O)C3C(=O)N(c4ccccc4)C(=O)C23)=C(O)c2ccccc21 (stereo unspecified)	-4%	0%	-1%	?	-7%	12µM*
Cc1ccc(C(=O)NC(Cc2ccc(C(C)(C)C)cc2)C(=O)O)cc1 (stereo unspecified)	-3%	·	·	·	·	·
CCOC(=O)c1cnc(-n2nc(C)cc2C)nc1NC1CCCC1	-9%	-13%	-7%	·	·	-1%
O=C(CN1C(=O)/C(=C/c2ccc(C(F)(F)F)cc2)Sc2ccccc21)NCCCN1CCOCC1	1%[9.26 µM]	-1%	-4%	·	·	?
Cc1sc2ncn(CC(=O)NCC(=O)N3CCN(c4ccc(F)cc4)CC3)c(=O)c2c1C	-7%	0%	1%	·	·	0%
O=C(COC(=O)c1ccco1)c1ccccc1	?	0%	-7%	·	·	6µM*
CC(=O)CCc1ccc(OCC(=O)Nc2cccc(S(=O)(=O)N(C)c3ccccc3)c2)cc1	-2%	-12%	-2%	·	·	11µM*
CC(C)c1ccc(OCc2ccc(C(=O)O)o2)cc1	?	?	?	·	·	0.43µM*
CCC(C)(C)OC	·	·	·	·	0%	·
